# From PubChem BioAssay (Tox21)
# Values without a mark were called inactive. Inconclusive results are not listed. Where a call stands in place of a potency, no number is given. Active and inactive are the calls of the source. Calls come from the whole dose curve; as a rule, active = well fitted curve in the direction sought with a large enough effect in the repeat runs; inconclusive = weak or mixed curves; inactive = no such curve, though single readings can be large; an effect the other way counts as inactive or inconclusive.
# Columns and labels:
# [1] = A CellTox Green Cytotoxicity Assay to monitor cytotoxicity in HEK293 cells - 40 hour (AID 1224871); note: nearly all actives have a fitted effect of over 45% in size
# Outline: (§1)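 Nonlytic real-time cytotoxicity: HEK293 + CellTox Green reagent plated, 5 h preincubation, pintool compound addition (23 nL in DMSO), 37 C for 40 h, fluorescence measured at successive time points.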
# [2] = qHTS RealTime-Glo MT Cell Viability Assay in HEK293 cells - 16 hour (AID 1224872); note: nearly all actives have a fitted effect of over 50% in size; note: potency is the fitted concentration of half-maximal effect
# Outline: (§2)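 Assay medium contained NanoLuc luciferase plus cell-permeant prosubstrate, added with HEK293 cells at 600 cells/well. After 5 h at 37 C/5% CO2 compounds were added; plates stayed at 37 C for 40 h with serial luminescence reads.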
# [3] = qHTS RealTime-Glo MT Cell Viability Assay in HepG2 cells - 8 hour (AID 1224873); note: nearly all actives have a fitted effect of over 55% in size
# Outline: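 HepG2 cells (600/well) mixed with RealTime-Glo MT reagent, settled 5 h at 37 C/5% CO2 before compound addition. Nonlytic NanoLuc luminescence from viable-cell prosubstrate reduction read repeatedly during 40 h treatment at 37 C.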
# [4] = qHTS RealTime-Glo MT Cell Viability Assay in HEK293 cells - 40 hour (AID 1224874); conditions: RealTime-Glo luminescence; max response: hits give low values; note: nearly all actives have a fitted effect of over 50% in size; note: potency is the fitted concentration of half-maximal effect
# Outline: (§3)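 Cells were seeded together with NanoLuc luciferase and a prosubstrate that viable cells reduce to a luciferase substrate. After a 5 h incubation at 37 C/5% CO2, compounds were added and luminescence was measured repeatedly during 40 h of treatment.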
# [5] = A CellTox Green Cytotoxicity Assay to monitor cytotoxicity in HEK293 cells - 24 hour (AID 1224875); note: series mostly up to about 77 µM; nearly all actives have a fitted effect of over 45% in size
# Outline: as §1
# [6] = A CellTox Green Cytotoxicity Assay to monitor cytotoxicity in HepG2 cells - 16 hour (AID 1224876); note: nearly all actives have a fitted effect of over 45% in size
# Outline: (§4)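 Read-out is fluorescence of a cyanine dye excluded from live cells that stains DNA of dead HepG2 cells, with signal proportional to cytotoxicity. Plates were read at 0, 8, 16, 24, 32 and 40 h after compound addition.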
# [7] = qHTS RealTime-Glo MT Cell Viability Assay in HepG2 cells - 32 hour (AID 1224877); note: nearly all actives have a fitted effect of over 55% in size
# Outline: (§5)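 qHTS, HepG2, 600 cells/well, RealTime-Glo (NanoLuc + prosubstrate) added with cells; 5 h preincubation; DMSO compound addition; 37 C; luminescence at 0/8/16/24/32/40 h.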
# [8] = A CellTox Green Cytotoxicity Assay to monitor cytotoxicity in HepG2 cells - 40 hour (AID 1224879); note: nearly all actives have a fitted effect of over 40% in size
# Outline: as §4
# [9] = qHTS RealTime-Glo MT Cell Viability Assay in HEK293 cells - 0 hour (AID 1224880); note: top concentration of the series differs between compounds; nearly all actives have a fitted effect of over 45% in size
# Outline: as §3
# [10] = A CellTox Green Cytotoxicity Assay to monitor cytotoxicity in HEK293 cells - 32 hour (AID 1224881); note: nearly all actives have a fitted effect of over 40% in size
# Outline: as §1
# [11] = A CellTox Green Cytotoxicity Assay to monitor cytotoxicity in HepG2 cells - 0 hour (AID 1224882); note: nearly all actives have a fitted effect of over 35% in size
# Outline: as §4
# [12] = A CellTox Green Cytotoxicity Assay to monitor cytotoxicity in HepG2 cells - 32 hour (AID 1224883); note: nearly all actives have a fitted effect of over 50% in size
# Outline: as §4
# [13] = A CellTox Green Cytotoxicity Assay to monitor cytotoxicity in HEK293 cells - 8 hour (AID 1224884); note: nearly all actives have a fitted effect of over 35% in size
# Outline: as §1
# [14] = qHTS RealTime-Glo MT Cell Viability Assay in HepG2 cells - 16 hour (AID 1224885); note: nearly all actives have a fitted effect of over 50% in size
# Outline: as §5
# [15] = qHTS RealTime-Glo MT Cell Viability Assay in HEK293 cells - 24 hour (AID 1224886); note: nearly all actives have a fitted effect of over 50% in size; note: potency is the fitted concentration of half-maximal effect
# Outline: as §2
# [16] = qHTS RealTime-Glo MT Cell Viability Assay in HEK293 cells - 8 hour (AID 1224887); note: nearly all actives have a fitted effect of over 50% in size; note: potency is the fitted concentration of half-maximal effect
# Outline: as §3
# [17] = A CellTox Green Cytotoxicity Assay to monitor cytotoxicity in HEK293 cells - 16 hour (AID 1224888); note: nearly all actives have a fitted effect of over 35% in size
# Outline: as §1
# [18] = qHTS RealTime-Glo MT Cell Viability Assay in HepG2 cells - 0 hour (AID 1224889); note: nearly all actives have a fitted effect of over 50% in size
# Outline: as §5
# [19] = A CellTox Green Cytotoxicity Assay to monitor cytotoxicity in HepG2 cells - 8 hour (AID 1224890); note: nearly all actives have a fitted effect of over 45% in size
# Outline: as §4
# [20] = A CellTox Green Cytotoxicity Assay to monitor cytotoxicity in HepG2 cells - 24 hour (AID 1224878); note: nearly all actives have a fitted effect of over 45% in size
# Outline: as §4
structure (smiles),measurement,setting,value
CC(=O)SCc1ccco1,Potency,[1],inactive
same,Potency,[2],inactive
same,Potency,[3],inactive
same,max response,[4],13.4%
same,Potency,[5],inactive
same,Potency,[6],inactive
same,Potency,[7],inactive
same,Potency,[8],inactive
same,Potency,[9],inactive
same,Potency,[10],inactive
same,Potency,[11],inactive
same,Potency,[12],inactive
same,Potency,[13],inactive
same,Potency,[14],inactive
same,Potency,[15],inactive
same,Potency,[16],inactive
same,Potency,[17],inactive
same,Potency,[18],inactive
same,Potency,[19],inactive
O=c1[nH]cnc2ccccc12,Potency,[1],inactive
same,Potency,[2],inactive
same,Potency,[3],inactive
same,max response,[4],-7.9%
same,Potency,[5],inactive
same,Potency,[6],inactive
same,Potency,[7],inactive
same,Potency,[8],inactive
same,Potency,[9],inactive
same,Potency,[10],inactive
same,Potency,[11],inactive
same,Potency,[12],inactive
same,Potency,[13],inactive
same,Potency,[14],inactive
same,Potency,[15],inactive
same,Potency,[16],inactive
same,Potency,[17],inactive
same,Potency,[18],inactive
same,Potency,[19],inactive
CC(C)CC=O,Potency,[1],inactive
same,Potency,[2],inactive
same,Potency,[3],inactive
same,max response,[4],6.71%
same,Potency,[5],inactive
same,Potency,[6],inactive
same,Potency,[20],inactive
same,Potency,[8],inactive
same,Potency,[9],inactive
same,Potency,[10],inactive
same,Potency,[11],inactive
same,Potency,[12],inactive
same,Potency,[13],inactive
same,Potency,[14],inactive
same,Potency,[15],inactive
same,Potency,[17],inactive
same,Potency,[18],inactive
same,Potency,[19],inactive
SC1CCCC1,Potency,[1],inactive
same,Potency,[2],inactive
same,Potency,[3],inactive
same,max response,[4],8.94%
same,Potency,[5],inactive
same,Potency,[6],inactive
same,Potency,[7],inactive
same,Potency,[8],inactive
same,Potency,[9],inactive
same,Potency,[10],inactive
same,Potency,[11],inactive
same,Potency,[12],inactive
same,Potency,[13],inactive
same,Potency,[15],inactive
same,Potency,[17],inactive
same,Potency,[18],inactive
same,Potency,[19],inactive
Cc1nc2ccccc2n1Cc1ccc(Cl)cc1,Potency,[1],inactive
same,Potency,[2],3010 nM (active)
same,Potency,[3],inactive
same,Potency,[4],1690 nM (active)
same,Potency,[5],inactive
same,Potency,[6],inactive
same,Potency,[8],inactive
same,Potency,[10],inactive
same,Potency,[11],inactive
same,Potency,[12],inactive
same,Potency,[13],inactive
same,Potency,[15],1900 nM (active)
same,Potency,[16],8490 nM (active)
same,Potency,[17],inactive
same,Potency,[18],inactive
same,Potency,[19],inactive
CCCC[C@H]1CN(CC2CCOCC2)C(=O)OC12CCN(C1(C)CCN(C(=O)c3c(C)ncnc3C)CC1)CC2,Potency,[1],inactive
same,Potency,[2],inactive
same,Potency,[3],inactive
same,max response,[4],0.654%
same,Potency,[5],inactive
same,Potency,[6],inactive
same,Potency,[7],inactive
same,Potency,[9],inactive
same,Potency,[10],inactive
same,Potency,[11],inactive
same,Potency,[13],inactive
same,Potency,[14],inactive
same,Potency,[15],inactive
same,Potency,[16],inactive
same,Potency,[17],inactive
same,Potency,[19],inactive
C[C@@H](C1=C(CCN(C)C)Cc2ccccc21)c1ccccn1,Potency,[1],inactive
same,Potency,[2],inactive
same,Potency,[3],inactive
same,max response,[4],-16.8%
same,Potency,[5],inactive
same,Potency,[6],inactive
same,Potency,[7],inactive
same,Potency,[20],inactive
same,Potency,[10],inactive
same,Potency,[11],inactive
same,Potency,[12],inactive
same,Potency,[13],inactive
same,Potency,[14],inactive
same,Potency,[15],inactive
same,Potency,[16],inactive
same,Potency,[17],inactive
same,Potency,[18],inactive
same,Potency,[19],inactive
CCOc1cc(OCC)c(C(=O)CCC(=O)O)cc1OCC,Potency,[1],inactive
same,Potency,[2],inactive
same,Potency,[3],inactive
same,max response,[4],3.3%
same,Potency,[5],inactive
same,Potency,[6],inactive
same,Potency,[7],inactive
same,Potency,[20],inactive
same,Potency,[8],inactive
same,Potency,[10],inactive
same,Potency,[11],inactive
same,Potency,[12],inactive
same,Potency,[14],inactive
same,Potency,[15],inactive
same,Potency,[16],inactive
same,Potency,[17],inactive
same,Potency,[18],inactive
same,Potency,[19],inactive
N#CCc1cccc(C(F)(F)F)c1,Potency,[1],inactive
same,Potency,[2],inactive
same,Potency,[3],inactive
same,max response,[4],10.3%
same,Potency,[5],inactive
same,Potency,[6],inactive
same,Potency,[7],inactive
same,Potency,[20],inactive
same,Potency,[8],inactive
same,Potency,[10],inactive
same,Potency,[11],inactive
same,Potency,[12],inactive
same,Potency,[13],inactive
same,Potency,[15],inactive
same,Potency,[16],inactive
same,Potency,[17],inactive
same,Potency,[18],inactive
same,Potency,[19],inactive
C1=Cc2ccccc2C1,Potency,[1],inactive
same,Potency,[2],inactive
same,Potency,[3],inactive
same,max response,[4],6.96%
same,Potency,[5],inactive
same,Potency,[7],inactive
same,Potency,[20],inactive
same,Potency,[8],inactive
same,Potency,[9],inactive
same,Potency,[10],inactive
same,Potency,[11],inactive
same,Potency,[12],inactive
same,Potency,[14],inactive
same,Potency,[15],inactive
same,Potency,[16],inactive
same,Potency,[17],inactive
same,Potency,[18],inactive
same,Potency,[19],inactive
Cc1cccc(OCCOc2cccc(C)c2)c1,Potency,[1],inactive
same,Potency,[2],inactive
same,Potency,[3],inactive
same,max response,[4],-15.5%
same,Potency,[5],inactive
same,Potency,[7],inactive
same,Potency,[9],inactive
same,Potency,[10],inactive
same,Potency,[11],inactive
same,Potency,[13],inactive
same,Potency,[15],inactive
same,Potency,[16],inactive
same,Potency,[17],inactive
same,Potency,[18],inactive
same,Potency,[19],inactive
CC(O)C1CCCCC1 (centres undefined),Potency,[1],inactive
same,Potency,[2],inactive
same,Potency,[3],inactive
same,max response,[4],3.26%
same,Potency,[5],inactive
same,Potency,[7],inactive
same,Potency,[8],inactive
same,Potency,[9],inactive
same,Potency,[10],inactive
same,Potency,[11],inactive
same,Potency,[12],inactive
same,Potency,[13],inactive
same,Potency,[14],inactive
same,Potency,[15],inactive
same,Potency,[16],inactive
same,Potency,[17],inactive
same,Potency,[18],inactive
same,Potency,[19],inactive
c1ccc(-c2nc[nH]c2-c2ccccc2)cc1,Potency,[1],inactive
same,Potency,[2],inactive
same,Potency,[3],inactive
same,max response,[4],-25%
same,Potency,[5],inactive
same,Potency,[7],inactive
same,Potency,[9],inactive
same,Potency,[10],inactive
same,Potency,[13],inactive
same,Potency,[14],inactive
same,Potency,[15],inactive
same,Potency,[16],inactive
same,Potency,[17],inactive
same,Potency,[18],inactive
CCCCOC(O)CC (centres undefined),Potency,[1],inactive
same,Potency,[2],inactive
same,Potency,[3],inactive
same,max response,[4],3%
same,Potency,[5],inactive
same,Potency,[7],inactive
same,Potency,[8],inactive
same,Potency,[9],inactive
same,Potency,[10],inactive
same,Potency,[11],inactive
same,Potency,[12],inactive
same,Potency,[13],inactive
same,Potency,[14],inactive
same,Potency,[15],inactive
same,Potency,[16],inactive
same,Potency,[17],inactive
same,Potency,[18],inactive
same,Potency,[19],inactive
Cc1ccc(C(N)=O)cc1N,Potency,[1],inactive
same,Potency,[2],inactive
same,Potency,[3],inactive
same,max response,[4],10%
same,Potency,[5],inactive
same,Potency,[20],inactive
same,Potency,[8],inactive
same,Potency,[10],inactive
same,Potency,[11],inactive
same,Potency,[12],inactive
same,Potency,[13],inactive
same,Potency,[14],inactive
same,Potency,[15],inactive
same,Potency,[16],inactive
same,Potency,[17],inactive
same,Potency,[18],inactive
same,Potency,[19],inactive
